{"source": "PubChem BioAssay AID1789", "about": "(The Scripps Research Institute Molecular Screening Center, 2009)", "note": "The whole screen tested about 290,000 compounds, of which about 2,700 (0.93%) were called active. The list comes from a sample in which actives are over-represented; it also holds similar structures and randomly drawn compounds. Values without a mark were called inactive.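 Rule for the calls: active = inhibition above the screen-wide mean plus 3 SD, computed separately per campaign (cut at about 16% in these data); inactive = the rest.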 Square brackets hold non-standard residues; d marks the D form. Peptide text beside a SMILES is read from it. * marks the point of attachment. PhAc = O=C(Cc1ccccc1)*", "data": [{"test_system": "Heat shock protein HSP 90 (rabbit reticulocyte lysate; luciferase refolding)", "experiment": "HSP90 inhibitors, primary screen, cell lysate, luminescence (AID 1789);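 note: 0% = DMSO wells and 100% = 60 µM geldanamycin wells; inhibitors lower the luminescence because luciferase stays unfolded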", "conditions": "3 h, at 5.6 µM, stronger effect = higher value", "values": [{"molecule": "CCOc1cccc(-n2nnnc2-c2ccc(OC)cc2)c1", "inhibition": "1.88%"}, {"molecule": "Brc1ccc2nc(N3CCCC3)sc2c1", "inhibition": "7.29%"}, {"molecule": "Cn1c(=O)c2c(nc(CN3CCOCC3)n2Cc2ccccc2)n(C)c1=O", "inhibition": "8.36%"}, {"molecule": "O=C(Nc1ncc2c(n1)CC(c1ccco1)CC2=O)c1ccc(Cl)cc1", "note": "(stereo not drawn)", "inhibition": "1.31%"}, {"molecule": "COc1ccc(-c2nc(-c3ccccc3)no2)c(OC)c1", "inhibition": "44.3% (active)"}, {"molecule": "COc1ccc(C(=O)Nc2ccccc2C(=O)N/N=C/c2ccccc2OC)cc1", "inhibition": "50.3% (active)"}, {"molecule": "COc1cc2ccccc2cc1C(=O)Nc1nc(C)c(C(C)=O)s1", "inhibition": "10.7%"}, {"molecule": "CCOC(=O)C(C)Sc1nc2ccccc2c(=O)n1CC1CCCCC1", "note": "(stereo not drawn)", "inhibition": "2.53%"}, {"molecule": "NNC(=O)c1nnn(-c2nonc2N)c1CN1CCCC1", "inhibition": "2.68%"}, {"molecule": "CC(C)Nc1ccc(-n2nc3ccccc3[n+]2[O-])cc1", "inhibition": "20.2% (active)"}, {"molecule": "Cc1nc2cc(NC(=O)NC3CC3)ccc2n1C", "inhibition": "-3.15%"}, {"molecule": "CC(C)c1cc(C(N)=O)c(NC(=O)c2cccc(COc3ccc(Br)cc3)c2)s1", "inhibition": "6%"}, {"molecule": "O=c1oc2ccccc2cc1-c1cn(-c2ccccc2)c(=S)[nH]1", "inhibition": "65.7% (active)"}, {"molecule": "CC(=O)c1ccc(NC(=O)c2cc(-c3cccs3)on2)cc1", "inhibition": "-4.55%"}, {"molecule": "CCOC(=O)Cn1c(=O)n(Cc2ccc(OC)cc2)c(=O)c2cccnc21", "inhibition": "-2.48%"}, {"molecule": "Cn1c(=O)c2c(SCC(=O)NCC3CCCO3)nc(CC(C)(C)C)nc2n(C)c1=O", "note": "(stereo not drawn)", "inhibition": "-3.22%"}, {"molecule": "Cc1ccc(NC(=O)c2csc3c2CCCC3)cc1", "inhibition": "1.71%"}, {"molecule": "CCN(CC)CCN1C(=O)C(=O)/C(=C(/O)c2cnn(-c3ccccc3)c2C)C1c1cccs1", "note": "(stereo not drawn)", "inhibition": "33.3% (active)"}, {"molecule": "COc1ccc(CNC(=O)CCN2C(=O)c3ccccc3C2=O)cc1", "inhibition": "3.06%"}, {"molecule": "COc1cccc(NC(=O)C/C(C)=N/NC(=O)C2CCCCC2)c1", "inhibition": "-2.92%"}, {"molecule": "Cc1ccccc1OCC(=O)N(Cc1cccc(F)c1)C1CCS(=O)(=O)C1", "note": "(stereo not drawn)", "inhibition": "-1.03%"}, {"molecule": "COCC(C)OC(=O)c1c(N)n(CCCN2CCOCC2)c2nc3ccccc3nc12", "note": "(stereo not drawn)", "inhibition": "4.05%"}, {"molecule": "Cc1cccc(C(=O)N2CCCC(Nc3ccc(C(C)C)cc3)C2)n1", "note": "(stereo not drawn)", "inhibition": "2.58%"}, {"molecule": "C=CCCC(=O)Nc1nc(C)c(-c2csc(Nc3ccc(Cl)cc3)n2)s1", "inhibition": "6.06%"}, {"molecule": "COc1cc(C(=O)NN(CCC#N)C2=NS(=O)(=O)c3ccccc32)cc(OC)c1OC", "inhibition": "26.7% (active)"}, {"molecule": "Oc1cccc(/C=N/Nc2ccc(Cl)nn2)c1O", "inhibition": "5.19%"}, {"molecule": "COc1ccc(N2CCN(C(=O)c3ccccc3NC(=O)C3=C(C)OCCS3)CC2)cc1", "inhibition": "-2.69%"}, {"molecule": "CCc1ccc2oc(-c3ccc(N)cc3)nc2c1", "inhibition": "26.4% (active)"}, {"molecule": "COc1ccc(C=Nc2cccc3ncccc23)cc1", "inhibition": "7.77%"}, {"molecule": "COc1cc(SC)ccc1C(=O)Nc1nc(C)cs1", "inhibition": "82.5% (active)"}, {"molecule": "COc1cc(/C=C(\\C#N)c2nc3ccccc3[nH]2)ccc1O", "inhibition": "-1.74%"}, {"molecule": "COc1cc2c(cc1OC)C(c1cccc([N+](=O)[O-])c1)=NCC2", "inhibition": "-2.48%"}, {"molecule": "O=[N+]([O-])c1ccc(F)cc1Oc1nc(-c2cccnc2)nc2ccccc12", "inhibition": "2.73%"}, {"molecule": "CC(C)C[C@H](NC(=O)N1CCn2c1nc1ccccc12)C(=O)NC1CC1", "inhibition": "-4.43%"}, {"molecule": "COc1cc(/C=N/NC(=O)c2cc(C)n(-c3ccc(F)cc3)c2C)cc(OC)c1O", "inhibition": "6.31%"}, {"molecule": "CCOc1ccc(OCC(=O)Nc2c3c(nn2C(C)(C)C)CS(=O)(=O)C3)cc1", "inhibition": "4.2%"}, {"molecule": "O=C(O)CSc1c2c(nc3cc(C(=O)Nc4cccc(C(F)(F)F)c4)ccc13)CCCC2", "inhibition": "-0.05%"}, {"molecule": "Cc1ccc(NC(=O)C2CCCN2C(=O)OCc2ccccc2)cc1C", "note": "(stereo not drawn)", "inhibition": "-2.49%"}, {"molecule": "CC(=O)Oc1ccc(-c2nc3c(C)cccc3c(=O)o2)cc1", "inhibition": "-3.74%"}, {"molecule": "COc1ccc(C(=S)Nc2ccccc2)cc1", "inhibition": "-0.81%"}, {"molecule": "CC(C)C[C@@H](NC(=O)[C@H]1CCCN1C(=O)Cc1ccccc1)C(N)=O", "note": "(PhAc-[dP]-[dL]-NH2)", "inhibition": "-3.77%"}, {"molecule": "C=CCNc1ncnc2ccc(Br)cc12", "inhibition": "-3.86%"}, {"molecule": "COc1ccc(NC(=O)NN2CCN(C)CC2)c(OC)c1", "inhibition": "-1.29%"}, {"molecule": "O=C(CN(C(=O)c1nsc(Cl)c1Cl)c1cccc(F)c1)NC1CCCC1", "inhibition": "-2.72%"}, {"molecule": "CC(C)C[C@H](NC(=O)C1CC(=O)N(c2ccc3c(c2)OCCO3)C1)C(=O)NC1CCCC1", "note": "(stereo partly drawn)", "inhibition": "-1.77%"}, {"molecule": "Cc1csc(SCC(=O)Nc2sccc2C#N)n1", "inhibition": "17.4% (active)"}, {"molecule": "CCC(C)(C)n1nnnc1C(c1ccc(OC)c(OC)c1)N1CCN(C(=O)c2ccco2)CC1", "note": "(stereo not drawn)", "inhibition": "-0.49%"}, {"molecule": "Cc1cc(C)nc(/N=C2\\NC(=O)CC(C(=O)O)N2c2ccc(Cl)cc2Cl)n1", "note": "(stereo not drawn)", "inhibition": "3.62%"}]}]}
